The target in test [1] is sheep Cyclooxygenase-1 (Cox1), PTGS1 (gene 443551) (UniProt P05979). As to the kind of experiment: NVS_ENZ_oCOX1: NovaScreen (NVS) Enzymatic Assay for sheep Cyclooxygenase-1 (Cox1) (AID 2283239).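 Note: actives reduce cyclooxygenase activity so potencies are for inhibitors.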 The method, boiled down:
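Absorbance read-out of cyclooxygenase activity in a cell-free preparation from sheep seminal vesicles, taken 0.66 hour after dosing. Initial testing was in duplicate at 25 uM, and confirmatory testing was run in concentration series.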

Test [2] has as its target sheep Cyclooxygenase-2 (Cox2), PTGS2 (gene 443460) (UniProt P79208). As to the kind of experiment: NVS_ENZ_oCOX2: NovaScreen (NVS) Enzymatic Assay for sheep Cyclooxygenase-2 (Cox2) (AID 2283231). The method, boiled down: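 Enzyme extracted from ovine placenta tested cell-free; activity read colorimetrically by absorbance 0.66 hour after dosing. Primary screen in duplicate at 25 uM; hits rerun as concentration series to 50 uM, loss of signal versus DMSO baseline.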

Test [3] relates to rat Monoamine Oxidase, MAO-A, Peripheral (MAOAP), gene 29253. As to the kind of experiment: NVS_ENZ_rMAOAP: NovaScreen (NVS) Enzymatic Assay for rat Monoamine Oxidase, MAO-A, Peripheral (MAOAP) (AID 2283237). In short, it runs like this: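 Rat liver mitochondrial membranes served as the MAO-A source, with enzyme activity measured by radiometric scintillation counting 1.17 hours after dosing. Loss of signal was fitted against DMSO; primary screen used 25 uM in duplicate, follow-up used concentration series.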

The target in test [4] is human Vascular Endothelial Growth Factor Receptor 2 (VEGFR2), KDR (gene 3791) (UniProt P35968). As to the kind of experiment: NVS_ENZ_hVEGFR2: NovaScreen (NVS) Enzymatic Assay for human Vascular Endothelial Growth Factor Receptor 2 (VEGFR2) (AID 2283230). The method, boiled down: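 Cell-free recombinant VEGFR2 kinase, fluorescent substrate with electrophoretic mobility-shift separation; read 1 h after dosing. Screened at 25 uM in duplicate, hits to concentration-response up to 50 uM; loss-of-signal versus DMSO.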

Test [5] has as its target human Sirtuin 2 (SIRT2), SIRT2 (gene 22933) (UniProt Q8IXJ6). As to the kind of experiment: NVS_ENZ_hSIRT2: NovaScreen (NVS) Enzymatic Assay for human Sirtuin 2 (SIRT2) (AID 2283217). In short, it runs like this:
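Cell-free recombinant human SIRT2, fluorescent substrate with product separated by electrophoretic mobility shift, 1 hr. Screened in duplicate at 25 uM; hits rerun singly in concentration-response up to 50 uM, relative to DMSO.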

Test [6] deals with human Vascular Endothelial Growth Factor Receptor 1 (VEGFR1), FLT1 (gene 2321) (UniProt P17948). As to the kind of experiment: NVS_ENZ_hVEGFR1: NovaScreen (NVS) Enzymatic Assay for human Vascular Endothelial Growth Factor Receptor 1 (VEGFR1) (AID 2283226). In short, it runs like this:
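Cell-free assay of recombinant human VEGFR1 kinase with substrate, measured 1 h after dosing; fluorescence with electrophoretic mobility-shift separation of substrate and product, referenced to DMSO; primary screen at 25 uM in duplicate, actives then run in concentration series.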

Test [7] deals with human Tyrosine Protein Kinase Receptor Tie-2 (Tie2), TEK (gene 7010) (UniProt Q02763). As to the kind of experiment: NVS_ENZ_hTie2: NovaScreen (NVS) Enzymatic Assay for human Tyrosine Protein Kinase Receptor Tie-2 (Tie2) (AID 2283225). The method, boiled down:
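Recombinant human Tie2 kinase activity was read cell-free by fluorescence with electrophoretic mobility shift, 1 hour after dosing. The screen used 25 uM in duplicate, then concentration-response up to 50 uM. Signal loss was scored against DMSO.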

Test [8] has as its target human Protein Tyrosine Phosphatase Receptor Type B (PTPRB), PTPRB (gene 5787) (UniProt P23467). Briefly: NVS_ENZ_hPTPRB: NovaScreen (NVS) Enzymatic Assay for human Protein Tyrosine Phosphatase Receptor Type B (PTPRB) (AID 2283211). In short, it runs like this: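 Recombinant human PTPRB with a fluorescent substrate, product separated by electrophoretic mobility shift; read 1 h after dosing. Primary screen in duplicate at 25 uM; actives then retested in concentration series; loss of signal versus DMSO.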

Test [9] deals with human Protein Tyrosine Phosphatase Receptor Type C (PTPRC), PTPRC (gene 5788) (UniProt P08575). As to the kind of experiment: NVS_ENZ_hPTPRC: NovaScreen (NVS) Enzymatic Assay for human Protein Tyrosine Phosphatase Receptor Type C (PTPRC) (AID 2283212). The method, boiled down: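 Yeast-extracted human PTPRC used in a cell-free colorimetric enzyme activity read-out, 1 h after dosing. Primary screen in duplicate at 25 uM; actives rerun in concentration-response up to 50 uM, DMSO as baseline.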

Test [10] concerns the target human SRC Proto-Oncogene, Non-receptor Tyrosine Kinase (SRC), SRC (gene 6714) (UniProt P12931). Briefly: NVS_ENZ_hSRC: NovaScreen (NVS) Enzymatic Assay for human SRC Proto-Oncogene, Non-receptor Tyrosine Kinase (SRC) (AID 2283223). The method, boiled down: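 Cell-free kinase activity assay with fluorescent substrate, product separated by electrophoretic mobility shift, read 1 h after dosing. Duplicate single point at 25 uM, then concentration-response up to 50 uM; loss of signal versus DMSO.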

Test [11] addresses rabbit Imidazoline 2 Central (I2C), CKB (gene 100009085) (UniProt P00567). As to the kind of experiment: NVS_ENZ_rabI2C: NovaScreen (NVS) Enzymatic Assay for rabbit Imidazoline 2 Central (I2C) (AID 2283228). The method, boiled down:
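Rabbit brain membranes, cell-free; readout by filter-based scintillation counting 1.5 hours after dosing, loss of signal vs DMSO. Initial duplicate test at 25 uM, then concentration-response with 50 uM top concentration.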

The target in test [12] is rat Adenylate Cyclase, Forskolin Stimulated, Adcy5 (gene 64532) (UniProt Q04400). Briefly: NVS_ENZ_rACFSKBinding: NovaScreen (NVS) Enzymatic Assay for rat Adenylate Cyclase, Forskolin Stimulated (AID 2283232). The method, boiled down: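 Rat forebrain membrane preparation, cell-free, read 1 h after dosing by filter-based scintillation counting. Primary screen in duplicate at 25 uM; actives (e.g. ≥30% inhibition) rerun in concentration-response up to 50 uM; fit versus DMSO.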

Test [13] has as its system bovine Angiotensin II Receptor Type 2 (AT2), gene 407157. Briefly: NVS_GPCR_bAT2: NovaScreen (NVS) G Protein-Coupled Receptor Assay for bovine Angiotensin II Receptor Type 2 (AT2) (AID 2283240). The method, boiled down:
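Radioligand displacement on bovine cerebellar membranes, 1 hour incubation, filter-based scintillation counting; loss of signal vs DMSO. Duplicate single-point screen at 25 uM, then concentration-response to 50 uM maximum.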

The target of test [14] is bovine Dopamine Receptor (DR), Non-selective Binding, DRD1 (gene 281125) (UniProt Q95136). Briefly: NVS_GPCR_bDR_NonSelective: NovaScreen (NVS) G Protein-Coupled Receptor Assay for bovine Dopamine Receptor (DR), Non-selective Binding (AID 2283241). The method, boiled down:
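Bovine striatal membranes; radioligand displacement read by filtration and scintillation counting 1 h after dosing, loss of signal vs DMSO. Screened in duplicate at 25 uM, then concentration-response for hits.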

The structures appear in SMILES notation. “And” between values parts separate entries of the source, which are not always exact repeats. Equal values may be shown once. Records with an inconclusive call do not appear. The source made the active and inactive calls. Rule for the calls: active = hit-call score of the fitted dose curve at least 0.9, where 1 is the maximum; inconclusive = response in the unintended direction; inactive = score below 0.9.

The AC50 is the midpoint of the concentration-response curve, whichever way the signal moves.

sheep Cyclooxygenase-1 (Cox1), PTGS1 (gene 443551), sequence (P05979 whole entry, looked up): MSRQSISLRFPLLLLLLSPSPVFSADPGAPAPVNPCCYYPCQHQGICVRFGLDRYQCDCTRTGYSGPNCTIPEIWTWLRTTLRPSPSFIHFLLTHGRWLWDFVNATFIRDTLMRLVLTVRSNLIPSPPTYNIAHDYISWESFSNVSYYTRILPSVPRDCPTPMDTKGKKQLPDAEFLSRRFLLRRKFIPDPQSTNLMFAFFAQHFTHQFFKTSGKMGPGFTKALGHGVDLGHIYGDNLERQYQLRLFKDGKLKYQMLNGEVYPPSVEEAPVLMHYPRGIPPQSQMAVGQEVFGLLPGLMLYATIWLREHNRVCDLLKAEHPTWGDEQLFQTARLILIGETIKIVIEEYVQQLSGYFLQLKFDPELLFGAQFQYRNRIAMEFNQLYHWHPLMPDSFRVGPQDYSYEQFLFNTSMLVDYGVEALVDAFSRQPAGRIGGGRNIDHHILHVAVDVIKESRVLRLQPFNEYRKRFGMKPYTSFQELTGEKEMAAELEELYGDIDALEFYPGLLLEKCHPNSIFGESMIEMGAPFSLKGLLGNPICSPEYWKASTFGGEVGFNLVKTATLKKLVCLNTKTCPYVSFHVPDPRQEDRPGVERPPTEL
human Vascular Endothelial Growth Factor Receptor 2 (VEGFR2), KDR (gene 3791), sequence (P35968 whole entry, looked up): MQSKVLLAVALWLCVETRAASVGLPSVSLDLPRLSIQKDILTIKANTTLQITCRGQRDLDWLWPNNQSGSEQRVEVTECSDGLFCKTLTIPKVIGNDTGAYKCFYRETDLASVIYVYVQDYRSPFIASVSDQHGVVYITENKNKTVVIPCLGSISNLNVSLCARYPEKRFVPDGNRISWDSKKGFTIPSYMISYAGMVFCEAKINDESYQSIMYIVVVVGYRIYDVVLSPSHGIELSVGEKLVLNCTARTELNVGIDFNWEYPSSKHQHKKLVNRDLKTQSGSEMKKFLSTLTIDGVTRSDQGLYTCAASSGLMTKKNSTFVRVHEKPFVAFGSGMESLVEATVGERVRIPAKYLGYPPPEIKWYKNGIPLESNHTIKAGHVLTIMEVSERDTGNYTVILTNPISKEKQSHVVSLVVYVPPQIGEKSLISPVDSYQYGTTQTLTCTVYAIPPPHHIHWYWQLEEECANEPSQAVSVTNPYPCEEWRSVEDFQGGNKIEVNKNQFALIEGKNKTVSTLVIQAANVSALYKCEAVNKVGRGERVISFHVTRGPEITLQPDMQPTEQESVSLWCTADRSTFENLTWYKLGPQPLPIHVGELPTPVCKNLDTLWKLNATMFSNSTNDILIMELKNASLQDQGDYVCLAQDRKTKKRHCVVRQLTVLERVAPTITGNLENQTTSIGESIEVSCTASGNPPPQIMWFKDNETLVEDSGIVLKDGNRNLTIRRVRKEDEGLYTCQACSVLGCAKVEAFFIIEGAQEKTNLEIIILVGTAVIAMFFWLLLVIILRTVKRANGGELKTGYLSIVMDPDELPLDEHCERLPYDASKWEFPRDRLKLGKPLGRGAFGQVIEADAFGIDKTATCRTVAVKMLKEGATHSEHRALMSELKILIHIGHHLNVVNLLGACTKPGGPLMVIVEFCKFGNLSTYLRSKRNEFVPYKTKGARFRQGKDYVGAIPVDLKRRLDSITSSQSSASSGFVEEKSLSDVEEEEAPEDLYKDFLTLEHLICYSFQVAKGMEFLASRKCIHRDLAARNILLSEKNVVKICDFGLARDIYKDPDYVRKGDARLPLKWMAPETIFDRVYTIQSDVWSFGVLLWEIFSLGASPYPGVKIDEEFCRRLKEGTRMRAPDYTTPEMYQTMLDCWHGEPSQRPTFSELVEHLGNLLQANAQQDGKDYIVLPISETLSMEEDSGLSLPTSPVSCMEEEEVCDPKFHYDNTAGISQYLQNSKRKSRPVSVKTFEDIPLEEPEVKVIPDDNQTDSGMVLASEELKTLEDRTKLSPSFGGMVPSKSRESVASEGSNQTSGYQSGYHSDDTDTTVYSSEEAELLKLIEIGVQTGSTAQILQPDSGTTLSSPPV
sheep Cyclooxygenase-2 (Cox2), PTGS2 (gene 443460), sequence (P79208 whole entry, looked up): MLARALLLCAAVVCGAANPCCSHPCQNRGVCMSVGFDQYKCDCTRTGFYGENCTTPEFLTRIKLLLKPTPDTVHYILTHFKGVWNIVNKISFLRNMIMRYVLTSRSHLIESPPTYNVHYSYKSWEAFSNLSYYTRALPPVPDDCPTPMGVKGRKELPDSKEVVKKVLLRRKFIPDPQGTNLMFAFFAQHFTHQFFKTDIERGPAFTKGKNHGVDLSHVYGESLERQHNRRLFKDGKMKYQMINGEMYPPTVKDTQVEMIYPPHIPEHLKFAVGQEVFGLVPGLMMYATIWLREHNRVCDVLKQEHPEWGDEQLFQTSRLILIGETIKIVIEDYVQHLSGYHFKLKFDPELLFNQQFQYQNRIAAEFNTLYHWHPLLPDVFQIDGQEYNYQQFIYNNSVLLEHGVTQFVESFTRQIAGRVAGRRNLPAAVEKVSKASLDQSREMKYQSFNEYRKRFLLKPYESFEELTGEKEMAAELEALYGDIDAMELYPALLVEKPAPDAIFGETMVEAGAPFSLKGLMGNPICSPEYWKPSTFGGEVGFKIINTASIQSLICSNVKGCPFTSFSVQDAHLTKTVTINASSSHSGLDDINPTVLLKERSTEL
rabbit Imidazoline 2 Central (I2C), CKB (gene 100009085), sequence (P00567 whole entry, looked up): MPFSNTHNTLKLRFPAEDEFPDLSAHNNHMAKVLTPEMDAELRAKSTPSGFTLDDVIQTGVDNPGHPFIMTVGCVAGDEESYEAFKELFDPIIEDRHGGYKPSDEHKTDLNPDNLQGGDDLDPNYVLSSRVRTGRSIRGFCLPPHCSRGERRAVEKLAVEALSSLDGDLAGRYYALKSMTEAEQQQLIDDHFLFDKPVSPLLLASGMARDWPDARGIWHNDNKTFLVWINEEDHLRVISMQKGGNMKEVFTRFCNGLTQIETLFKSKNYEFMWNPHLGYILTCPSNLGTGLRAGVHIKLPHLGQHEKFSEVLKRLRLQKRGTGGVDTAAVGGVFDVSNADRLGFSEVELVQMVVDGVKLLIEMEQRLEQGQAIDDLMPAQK
human Vascular Endothelial Growth Factor Receptor 1 (VEGFR1), FLT1 (gene 2321), sequence (P17948 whole entry, looked up): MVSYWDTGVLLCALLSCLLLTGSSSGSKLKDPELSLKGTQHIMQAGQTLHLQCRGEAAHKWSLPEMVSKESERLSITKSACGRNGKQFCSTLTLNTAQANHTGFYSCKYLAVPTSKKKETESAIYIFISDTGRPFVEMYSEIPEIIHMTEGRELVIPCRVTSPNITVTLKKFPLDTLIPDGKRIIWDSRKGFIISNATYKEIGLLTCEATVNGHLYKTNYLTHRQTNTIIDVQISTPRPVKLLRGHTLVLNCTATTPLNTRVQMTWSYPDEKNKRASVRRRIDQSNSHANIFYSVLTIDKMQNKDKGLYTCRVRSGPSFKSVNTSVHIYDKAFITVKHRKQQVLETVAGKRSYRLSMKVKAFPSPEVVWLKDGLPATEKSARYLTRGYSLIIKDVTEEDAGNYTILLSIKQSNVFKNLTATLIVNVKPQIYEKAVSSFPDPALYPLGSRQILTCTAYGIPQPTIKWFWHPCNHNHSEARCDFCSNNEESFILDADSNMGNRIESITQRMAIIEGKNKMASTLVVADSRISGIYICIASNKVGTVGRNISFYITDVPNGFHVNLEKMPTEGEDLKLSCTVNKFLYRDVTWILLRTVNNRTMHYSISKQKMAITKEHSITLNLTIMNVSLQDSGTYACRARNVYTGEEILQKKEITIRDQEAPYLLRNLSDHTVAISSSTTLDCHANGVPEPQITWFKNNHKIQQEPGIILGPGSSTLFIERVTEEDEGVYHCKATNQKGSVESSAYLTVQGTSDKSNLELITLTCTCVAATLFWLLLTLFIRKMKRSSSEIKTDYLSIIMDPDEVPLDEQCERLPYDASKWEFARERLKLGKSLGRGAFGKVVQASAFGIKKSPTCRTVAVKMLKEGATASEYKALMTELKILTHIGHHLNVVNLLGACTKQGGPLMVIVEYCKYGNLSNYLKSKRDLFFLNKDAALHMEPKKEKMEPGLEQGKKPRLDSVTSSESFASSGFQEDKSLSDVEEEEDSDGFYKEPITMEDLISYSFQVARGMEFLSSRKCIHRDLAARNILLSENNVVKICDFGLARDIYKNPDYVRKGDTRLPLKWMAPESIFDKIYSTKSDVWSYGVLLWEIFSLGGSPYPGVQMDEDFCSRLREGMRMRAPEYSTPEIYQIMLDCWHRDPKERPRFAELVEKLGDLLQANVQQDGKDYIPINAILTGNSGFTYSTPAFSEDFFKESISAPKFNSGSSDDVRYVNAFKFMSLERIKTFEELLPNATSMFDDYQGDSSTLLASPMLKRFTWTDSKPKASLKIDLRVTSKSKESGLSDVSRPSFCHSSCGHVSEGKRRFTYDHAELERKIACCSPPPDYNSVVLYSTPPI
human SRC Proto-Oncogene, Non-receptor Tyrosine Kinase (SRC), SRC (gene 6714), sequence (P12931 whole entry, looked up): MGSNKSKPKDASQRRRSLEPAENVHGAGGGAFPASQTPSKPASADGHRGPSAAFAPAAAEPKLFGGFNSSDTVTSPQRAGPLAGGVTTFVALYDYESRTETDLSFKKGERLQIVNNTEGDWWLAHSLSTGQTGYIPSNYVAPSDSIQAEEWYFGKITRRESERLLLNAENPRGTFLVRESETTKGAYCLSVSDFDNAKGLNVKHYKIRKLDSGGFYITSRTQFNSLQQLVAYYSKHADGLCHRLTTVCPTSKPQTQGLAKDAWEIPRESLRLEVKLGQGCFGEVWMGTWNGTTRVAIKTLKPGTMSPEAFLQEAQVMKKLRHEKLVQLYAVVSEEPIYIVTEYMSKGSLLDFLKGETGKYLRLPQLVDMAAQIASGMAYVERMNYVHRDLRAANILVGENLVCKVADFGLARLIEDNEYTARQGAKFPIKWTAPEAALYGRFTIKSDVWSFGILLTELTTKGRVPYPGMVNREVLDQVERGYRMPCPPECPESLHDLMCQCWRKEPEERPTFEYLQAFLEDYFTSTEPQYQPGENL

Consider `CCOC(=O)Nc1cccc(OC(=O)Nc2ccccc2)c1`, for which the AC50 in test [1] is 8.56 µM (active).

Regarding `Oc1ccc(-c2ccccc2)cc1`, the call in test [1] was inactive.

As to `COc1cc(OC)nc(NC(=O)NS(=O)(=O)c2ncccc2C(=O)N(C)C)n1`, the outcome in test [2] was inactive. Besides, the AC50 in [1] is 7.06 µM (active).

As to `CC12CC1(C)C(=O)N(c1cc(Cl)cc(Cl)c1)C2=O` (stereo not drawn), the AC50 in test [2] was 3.77 µM (active). The compound was classed as inactive in test [3] and in [1].

As for `CC(C)(c1ccccc1)c1ccc(O)c(C(C)(C)c2ccccc2)c1`, the compound was called inactive in test [4].

`CCCCCCCCCl`: the AC50 in test [1] is 0.0723 µM (active).

Regarding `CC(C)(C)CC(C)(C)c1ccc(O)cc1`, the compound was classed as inactive in test [5], in [4] and in test [2].

Regarding `Nc1ncc([N+](=O)[O-])s1`, the AC50 in [6] was 40.4 µM (active).

With `CCCCCCCCc1ccc(O)cc1`, the call in [4] was inactive.

As for `COP(=S)(OC)Oc1ccc(Sc2ccc(OP(=S)(OC)OC)cc2)cc1`, the outcome in test [7] and in test [4] was inactive.

For the compound `O=c1[nH]c(=O)[nH]c(=O)[nH]1`, the compound was called inactive in test [8] and in test [2].

For the compound `ClCCBr`, the compound was called inactive in test [1].

For the compound `O=C1C2(Cl)C3(Cl)C4(Cl)C(Cl)(Cl)C5(Cl)C3(Cl)C1(Cl)C5(Cl)C24Cl` (stereo not drawn), the result in [4] was inactive.

Take `O=[N+]([O-])c1ccc2c3c(cccc13)CC2`: the AC50 in [1] was 18.9 µM (active).

For `OCc1ccco1`, in [1], the half-maximal activity concentration (AC50) is 6.01 µM (active).

Turning to `O=C(O)C(Cl)(Cl)Cl`, the compound was called inactive in [9].

On to `CC(=O)C(Cl)C(=O)N(C)C` (stereo not drawn), for which the compound was called inactive in test [1].

As for `ClC1(Cl)C2(Cl)C3(Cl)C4(Cl)C(Cl)(Cl)C5(Cl)C3(Cl)C1(Cl)C5(Cl)C24Cl` (stereo not drawn), the call in test [10] and in test [2] was inactive.

Take `CCOC(=O)/C=C(C)/C=C/C[C@@H](C)CCCC(C)C`: the AC50 in test [1] was 31.3 µM (active).

As for `COP(=S)(OC)Oc1cc(Cl)c(Cl)cc1Cl`, the compound was classed as inactive in test [6].

In the case of `COc1cc(-c2ccc(N)c(OC)c2)ccc1N`, in test [11], the AC50 was 10.4 µM (active) and 18.1 µM (active).

In the case of `C=C(C)C(=O)[O][Sn]([CH2]CCC)([CH2]CCC)[CH2]CCC`, the compound was classed as inactive in test [12]. Besides, the values for the AC50 in test [13] and in test [14] were 25 µM (active) and 10.6 µM (active), respectively.

In the case of `Cl/C=C\C[N+]12CN3CN(CN(C3)C1)C2`, the AC50 in test [1] was 5.46 µM (active).

The values are drawn from PubChem BioAssay (EPA / NIEHS).
